For some of these results: Results with a measured potency or affinity are listed apart.
Key:
Set-up in all cases: scale not given: direction of the effect not stated beside the values
[1] = biological target: Protein translocase subunit SecA (Escherichia coli (strain K12)) (UniProt P10408); assay: Assay to Identify E. coli SecA ATPase Inhibitors; type: functional; conditions: 30 µM
[2] = biological target: T1, Ubiquitin-activating enzyme e1, putative (Leishmania donovani (strain BPK282A1)) (UniProt E9BSI1); assay: Leishmania donovani Ubiquitin Activating Enzyme (LdE1); type: functional; conditions: 30 µM
T1 sequence (whole entry): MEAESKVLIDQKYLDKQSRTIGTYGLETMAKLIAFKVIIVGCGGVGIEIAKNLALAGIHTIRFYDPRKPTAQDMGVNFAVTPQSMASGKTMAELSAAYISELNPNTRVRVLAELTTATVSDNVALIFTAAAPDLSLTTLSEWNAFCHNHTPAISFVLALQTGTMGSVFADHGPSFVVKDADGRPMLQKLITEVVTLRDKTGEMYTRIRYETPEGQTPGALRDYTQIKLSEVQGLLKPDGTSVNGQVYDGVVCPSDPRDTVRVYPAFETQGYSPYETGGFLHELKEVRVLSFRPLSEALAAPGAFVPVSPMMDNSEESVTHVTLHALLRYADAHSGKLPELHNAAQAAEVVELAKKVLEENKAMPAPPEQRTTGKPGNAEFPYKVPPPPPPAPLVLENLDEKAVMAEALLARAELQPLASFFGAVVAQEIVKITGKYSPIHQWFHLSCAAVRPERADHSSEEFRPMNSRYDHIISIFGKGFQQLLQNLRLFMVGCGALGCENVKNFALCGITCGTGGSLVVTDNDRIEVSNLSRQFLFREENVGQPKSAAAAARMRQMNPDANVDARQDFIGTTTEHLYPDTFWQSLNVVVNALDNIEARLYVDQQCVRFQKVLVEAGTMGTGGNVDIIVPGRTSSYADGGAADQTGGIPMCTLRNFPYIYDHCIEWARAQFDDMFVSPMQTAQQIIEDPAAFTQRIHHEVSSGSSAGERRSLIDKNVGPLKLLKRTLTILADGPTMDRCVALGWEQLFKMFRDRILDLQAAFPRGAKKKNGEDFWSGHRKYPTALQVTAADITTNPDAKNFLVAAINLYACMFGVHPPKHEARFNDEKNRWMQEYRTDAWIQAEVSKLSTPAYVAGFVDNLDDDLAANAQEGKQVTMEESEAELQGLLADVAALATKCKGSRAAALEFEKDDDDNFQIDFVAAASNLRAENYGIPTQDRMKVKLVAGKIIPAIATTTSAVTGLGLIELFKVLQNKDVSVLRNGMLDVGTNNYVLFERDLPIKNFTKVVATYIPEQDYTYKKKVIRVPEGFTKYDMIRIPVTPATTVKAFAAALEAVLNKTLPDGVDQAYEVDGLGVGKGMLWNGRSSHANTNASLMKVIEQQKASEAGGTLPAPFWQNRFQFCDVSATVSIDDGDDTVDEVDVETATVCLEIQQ

[3] = biological target: AMP-activated protein kinase, AMPK (Homo sapiens) (UniProt P54646+O43741+P54619+Q9UGJ0+Q9Y478+Q13131+Q9UGI9); assay: AMP-dependent Kinase enzyme assay. An in vitro enzyme assay that detects ADP turnover that is directly proportional to AMPK activity. This uses naive AMPK that is activated during the assay with MK-8722; type: functional; conditions: 30 µM
[4] = biological target: Sialic acid-binding Ig-like lectin 9 (Homo sapiens) (UniProt Q9Y336); assay: Hs-Siglec9 ALPHAscreen SOP 20170721; conditions: 10 µM
Chain of Sialic acid-binding Ig-like lectin 9 (Homo sapiens) (Q9Y336 whole entry): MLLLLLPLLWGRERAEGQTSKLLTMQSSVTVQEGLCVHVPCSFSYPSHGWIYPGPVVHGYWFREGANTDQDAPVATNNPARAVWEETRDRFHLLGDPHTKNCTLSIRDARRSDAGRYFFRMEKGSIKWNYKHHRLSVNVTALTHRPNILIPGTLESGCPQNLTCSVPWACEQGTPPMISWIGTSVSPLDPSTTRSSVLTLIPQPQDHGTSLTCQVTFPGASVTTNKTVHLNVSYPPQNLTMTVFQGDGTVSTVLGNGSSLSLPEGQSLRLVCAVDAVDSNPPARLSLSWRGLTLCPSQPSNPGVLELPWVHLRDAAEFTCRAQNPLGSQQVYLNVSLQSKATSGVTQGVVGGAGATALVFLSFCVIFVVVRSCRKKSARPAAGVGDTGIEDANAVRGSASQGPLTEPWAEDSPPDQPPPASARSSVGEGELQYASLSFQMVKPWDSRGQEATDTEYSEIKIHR

[5] = system: Trypanosoma cruzi; assay: Trypanosoma cruzi phosphomannomutase and mannose-1-phosphate guanylyltransferase assay; type: functional; conditions: 10 µM
[6] = biological target: T2, Arginase-2, mitochondrial (Homo sapiens) (UniProt P78540); assay: in vitro enzyme assay to detect the production of urea directly proportional to the activity of Arginase II; type: functional; conditions: 33.3 µM; further: in the data most compounds retested in dose-response had high values
T2 sequence (whole entry): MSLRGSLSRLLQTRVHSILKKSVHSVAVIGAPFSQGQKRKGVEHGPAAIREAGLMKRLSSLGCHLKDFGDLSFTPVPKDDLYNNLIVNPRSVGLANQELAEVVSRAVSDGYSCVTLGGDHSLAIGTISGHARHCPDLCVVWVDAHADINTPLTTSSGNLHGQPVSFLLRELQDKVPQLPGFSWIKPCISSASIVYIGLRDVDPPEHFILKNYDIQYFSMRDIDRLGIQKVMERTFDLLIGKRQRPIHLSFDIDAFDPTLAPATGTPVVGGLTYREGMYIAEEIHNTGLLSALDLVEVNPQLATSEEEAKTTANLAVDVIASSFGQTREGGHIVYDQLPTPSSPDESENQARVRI

[7] = biological target: T3, Proteasome subunit beta (Trypanosoma cruzi) (UniProt O96673); assay: Trypanosoma cruzi proteasome chymotrypsin-like activity (TcProtChymo) assay.; further: in the data most compounds retested in dose-response had high values; type: functional; conditions: 9.37 µM
T3 sequence (whole entry): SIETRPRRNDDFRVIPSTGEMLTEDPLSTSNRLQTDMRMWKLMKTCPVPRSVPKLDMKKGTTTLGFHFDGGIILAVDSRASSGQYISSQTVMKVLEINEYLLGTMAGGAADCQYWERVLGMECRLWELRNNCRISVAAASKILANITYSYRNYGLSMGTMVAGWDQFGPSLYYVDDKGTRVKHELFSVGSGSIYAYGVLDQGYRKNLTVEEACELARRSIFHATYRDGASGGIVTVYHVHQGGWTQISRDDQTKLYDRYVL

[8] = organism: Homo sapiens; assay: To identify inhibition of the IFN signalling (Jak-Stat) pathway via expression of an eGFP reporter gene under the control of an IFN-stimulated response element (ISRE) containing MxA promoter.; type: functional; conditions: 30 µM
[9] = biological target: T4, Tyrosyl-tRNA synthetase, putative (Trypanosoma cruzi (strain CL Brener)) (UniProt Q4DSP6); assay: Trypanosoma cruzi tyrosyl tRNA synthetase (TcYRS) _High Tyrosine SOP; type: functional; conditions: 30 µM; further: in the data most compounds retested in dose-response had high values
T4 sequence (whole entry): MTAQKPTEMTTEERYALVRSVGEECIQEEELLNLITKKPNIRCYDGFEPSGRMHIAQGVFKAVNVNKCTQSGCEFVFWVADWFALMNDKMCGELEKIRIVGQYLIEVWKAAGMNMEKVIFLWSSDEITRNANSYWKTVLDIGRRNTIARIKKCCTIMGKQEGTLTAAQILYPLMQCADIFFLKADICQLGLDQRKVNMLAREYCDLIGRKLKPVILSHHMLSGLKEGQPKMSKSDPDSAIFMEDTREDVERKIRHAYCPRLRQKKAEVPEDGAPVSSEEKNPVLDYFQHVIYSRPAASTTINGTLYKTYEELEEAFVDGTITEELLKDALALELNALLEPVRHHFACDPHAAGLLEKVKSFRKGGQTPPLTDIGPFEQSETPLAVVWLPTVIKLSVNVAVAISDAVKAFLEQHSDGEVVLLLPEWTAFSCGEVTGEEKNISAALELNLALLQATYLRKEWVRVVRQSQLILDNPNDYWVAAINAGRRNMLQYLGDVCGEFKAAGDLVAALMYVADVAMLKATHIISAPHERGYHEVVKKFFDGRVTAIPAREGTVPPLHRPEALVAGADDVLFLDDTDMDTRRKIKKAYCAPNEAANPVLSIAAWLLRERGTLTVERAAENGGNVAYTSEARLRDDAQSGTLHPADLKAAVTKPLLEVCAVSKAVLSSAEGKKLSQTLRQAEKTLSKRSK

[10] = biological target: T4, Tyrosyl-tRNA synthetase, putative (Trypanosoma cruzi (strain CL Brener)); assay: Trypanosoma cruzi tyrosyl tRNA synthetase (TcYRS) SOP; type: functional; conditions: 30 µM
[11] = biological target: Chromo domain-containing protein 1 (Saccharomyces cerevisiae (strain ATCC 204508 / S288c) (Baker's yeast)) (UniProt P32657); assay: ScCHD-1 Enzyme Inhibition Assay; type: functional; conditions: 30 µM; further: in the data most compounds retested in dose-response had high values
Chain of Chromo domain-containing protein 1 (Saccharomyces cerevisiae (strain ATCC 204508 / S288c) (Baker's yeast)) (P32657 whole entry, the tested form may be a part): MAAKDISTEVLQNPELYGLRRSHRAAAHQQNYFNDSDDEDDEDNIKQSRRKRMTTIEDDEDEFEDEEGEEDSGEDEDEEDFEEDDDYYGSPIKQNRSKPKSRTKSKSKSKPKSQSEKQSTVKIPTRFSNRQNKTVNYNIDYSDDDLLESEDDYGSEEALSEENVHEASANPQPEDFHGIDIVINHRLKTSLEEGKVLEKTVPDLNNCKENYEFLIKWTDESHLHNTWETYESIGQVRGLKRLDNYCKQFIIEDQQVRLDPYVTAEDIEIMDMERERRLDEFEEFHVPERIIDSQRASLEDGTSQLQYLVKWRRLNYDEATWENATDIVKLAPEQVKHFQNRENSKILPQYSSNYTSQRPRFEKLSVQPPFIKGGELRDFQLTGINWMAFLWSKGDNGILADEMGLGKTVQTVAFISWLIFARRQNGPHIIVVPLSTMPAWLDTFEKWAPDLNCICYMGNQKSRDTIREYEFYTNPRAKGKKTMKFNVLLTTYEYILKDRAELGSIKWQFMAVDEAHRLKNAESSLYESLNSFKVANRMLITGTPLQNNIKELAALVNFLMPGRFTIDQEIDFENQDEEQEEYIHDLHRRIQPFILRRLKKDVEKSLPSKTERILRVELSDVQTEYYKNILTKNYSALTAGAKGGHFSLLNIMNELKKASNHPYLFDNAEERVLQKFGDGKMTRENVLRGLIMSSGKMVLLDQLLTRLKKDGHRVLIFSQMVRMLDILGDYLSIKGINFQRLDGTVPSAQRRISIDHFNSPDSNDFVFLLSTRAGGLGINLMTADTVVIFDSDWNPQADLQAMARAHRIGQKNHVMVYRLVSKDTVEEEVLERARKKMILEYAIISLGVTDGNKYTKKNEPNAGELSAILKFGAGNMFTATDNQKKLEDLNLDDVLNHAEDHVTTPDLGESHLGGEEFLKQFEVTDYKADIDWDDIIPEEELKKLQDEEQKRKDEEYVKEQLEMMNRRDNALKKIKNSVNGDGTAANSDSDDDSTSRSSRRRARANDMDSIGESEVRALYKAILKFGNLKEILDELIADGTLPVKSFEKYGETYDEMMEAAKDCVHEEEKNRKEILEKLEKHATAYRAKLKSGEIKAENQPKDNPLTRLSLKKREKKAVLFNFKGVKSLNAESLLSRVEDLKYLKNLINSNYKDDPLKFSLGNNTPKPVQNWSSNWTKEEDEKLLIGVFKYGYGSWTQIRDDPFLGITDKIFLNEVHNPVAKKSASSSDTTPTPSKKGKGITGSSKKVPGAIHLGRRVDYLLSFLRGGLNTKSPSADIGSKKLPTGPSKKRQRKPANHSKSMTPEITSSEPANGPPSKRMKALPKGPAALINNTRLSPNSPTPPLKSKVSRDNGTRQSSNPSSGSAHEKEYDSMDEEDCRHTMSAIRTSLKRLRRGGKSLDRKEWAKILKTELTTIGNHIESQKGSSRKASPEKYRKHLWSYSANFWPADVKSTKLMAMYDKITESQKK

Chain of Protein translocase subunit SecA (Escherichia coli (strain K12)) (P10408 whole entry): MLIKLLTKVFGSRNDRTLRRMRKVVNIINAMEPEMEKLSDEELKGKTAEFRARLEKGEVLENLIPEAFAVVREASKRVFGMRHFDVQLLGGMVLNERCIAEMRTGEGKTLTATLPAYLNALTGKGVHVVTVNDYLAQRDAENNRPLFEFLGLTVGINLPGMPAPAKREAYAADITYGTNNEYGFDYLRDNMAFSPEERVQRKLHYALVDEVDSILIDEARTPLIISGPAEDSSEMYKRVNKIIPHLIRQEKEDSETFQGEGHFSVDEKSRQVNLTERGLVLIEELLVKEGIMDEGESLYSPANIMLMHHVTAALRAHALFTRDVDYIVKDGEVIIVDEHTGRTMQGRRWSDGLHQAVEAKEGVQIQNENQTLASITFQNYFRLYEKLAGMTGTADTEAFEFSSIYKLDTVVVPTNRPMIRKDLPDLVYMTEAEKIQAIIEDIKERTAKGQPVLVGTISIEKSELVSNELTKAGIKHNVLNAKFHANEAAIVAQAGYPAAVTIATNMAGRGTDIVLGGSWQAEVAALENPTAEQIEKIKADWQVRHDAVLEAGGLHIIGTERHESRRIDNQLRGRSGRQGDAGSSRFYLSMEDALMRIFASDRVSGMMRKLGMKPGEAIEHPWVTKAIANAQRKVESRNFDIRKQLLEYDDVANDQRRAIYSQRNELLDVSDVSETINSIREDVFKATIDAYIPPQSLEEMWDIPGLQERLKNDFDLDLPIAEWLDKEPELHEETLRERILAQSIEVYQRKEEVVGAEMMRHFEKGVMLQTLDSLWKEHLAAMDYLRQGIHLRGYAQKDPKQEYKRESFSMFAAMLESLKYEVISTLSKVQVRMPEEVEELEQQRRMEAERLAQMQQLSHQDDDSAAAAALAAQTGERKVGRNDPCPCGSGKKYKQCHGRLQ

Structure (SMILES)	Percent Effect [1]	Percent Effect [2]	Percent Effect [3]	Percent Effect [4]	Percent Effect [5]	Percent Effect [6]	Percent Effect [7]	Percent Effect [8]	Percent Effect [9]	Percent Effect [10]	Percent Effect [11]
Cc1ccc(C(=O)N2CCSCC2)cc1NC(=O)NCCO	-5.08%	2.74%	6.7%	18.5%	1.39%	-1.2%	9.68%	15.2%	6.25%	11.1%	-3.9%
Cc1ccsc1[C@@H]1CCN(C(=O)c2cc3ccccc3[nH]2)C[C@H]1O	-2.04%	-1.39%	0.967%	-5.71%	-6.51%	-0.442%	15.3%	12.8%	-3.16%	-2.56%	2.93%
CC(CNC(=O)c1cccnc1Oc1cccnc1)N(C)C (configuration not stated)	-0.805%	18.9%	-3.66%	10.5%	6.56%	10%	12.9%	4.67%	4.76%	17.1%	-1.51%
CC(NC(=O)NCCCc1n[nH]c(N)c1C#N)c1ccccc1 (configuration not stated)	-5.52%	22.8%	48.4%	-3.62%	3.68%	-11.8%	14.8%	7.81%	6.4%	24.1%	-5.91%
CC(NC(=O)NCCCN(C)C)c1ccc2c(c1)CCC(=O)N2 (configuration not stated)	-3.72%	13%	0.292%	-0.949%	10.1%	-6.05%	15%	-16.2%	8.74%	21.9%	-6.2%
COc1nn(C)c2c1CCCN(C(=O)c1cc[nH]n1)C2	-5.44%	-5.41%	5.53%	2.19%	-4.4%	-0.319%	22.3%	-1.16%	-11.9%	-12.8%	6.55%
O=C(NCc1ccccn1)[C@@H]1CCO[C@@H]2CCN(Cc3ccoc3)C[C@H]21	-4.59%	8.11%	7.22%	-2.83%	-3.03%	0.955%	17.5%	3.21%	4.32%	15.4%	-2.07%
c1cnnc(N2CCCC2CNc2ncnc3ccccc23)c1 (configuration not stated)	-3.22%	-3.8%	9.15%	-3.44%	-4.41%	4.09%	9.61%	36%	25%	27.9%	-16.5%
COCCCNC(=O)CN(C)C(=O)c1cc(C)ccc1N(C)C(C)C	-2.35%	10.8%	-5.29%	6.07%	0.65%	-3.88%	0%	5.31%	1.98%	13.4%	-2.86%
CCN1C(=O)C(C)(C)c2cc(NC(=O)c3ccco3)ccc21	-5.66%	10.4%	17.2%	5.8%	1.48%	-13.8%	12.7%	19.7%	12.9%	21%	0.612%
CSCCCN1CCn2nc(CNC(C)=O)cc2C1	-4.2%	0%	6.86%	4.06%	-7.05%	-0.455%	8.16%	27.3%	-1.07%	-2.5%	-4.5%
O=C(c1cnccn1)N1CCOC2(CCN(Cc3ccsc3)CC2)C1	-1.55%	0%	2.03%	7.22%	1.16%	-52.1%	0%	-18.7%	2.08%	2.5%	-4.34%
CN(c1ccc(C(C)(C)C)cc1)S(=O)(=O)c1cc(C(=O)O)cs1	-2.58%	-2.7%	-8.07%	8.29%	-3.11%	2.4%	-1.08%	-8.15%	-1.48%	1.24%	1.18%
COCC1CN(Cc2ccc(C)o2)Cc2nnn(CC3CC3)c21 (configuration not stated)	-3.94%	2.6%	4.37%	2.36%	-2.46%	2.76%	0.832%	-1.19%	-2.15%	-1.24%	5.36%
CC(C)CN1CCN(Cc2nc3ccccc3[nH]2)[C@H]2CS(=O)(=O)C[C@H]21	-0.363%	10.8%	1.86%	-1.7%	-6.35%	2.73%	5.41%	0.0398%	14%	23.5%	-6.24%
CCS(=O)(=O)N1CC[C@]2(C[C@@H](OCC3CC3)CO2)C1	-5.7%	5.41%	-4.19%	27.4%	6.94%	-1.74%	13.3%	1.36%	8.6%	13.6%	-6.86%
O=C(NCCCN1CCOCC1)Nc1cnc2cc(Cl)ccc2c1O	0.589%	17.6%	9.55%	-8.53%	-3.16%	-5.34%	12.8%	31.9%	0%	1.3%	-6.01%
